For the assay, the target named is Protein phosphatase methylesterase 1 (Homo sapiens) (UniProt Q9Y570). Description: PME-1 inhibitor activity retest, confirmation, biochemical, fluorescence polarization, FP-Rh probe, triplicate (AID 2171).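 Further: 0% = enzyme with DMSO and 100% = wells lacking PME-1.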 The conditions noted are these: recombinant PME-1, FP-Rh probe fluorescence polarization; at 5.9 µM; stronger effect = higher value. For orientation: Fluorescence polarisation rises when a labelled molecule tumbles more slowly, as on binding a larger partner.
Sequence of Protein phosphatase methylesterase 1 (Homo sapiens) (Q9Y570 whole entry, looked up): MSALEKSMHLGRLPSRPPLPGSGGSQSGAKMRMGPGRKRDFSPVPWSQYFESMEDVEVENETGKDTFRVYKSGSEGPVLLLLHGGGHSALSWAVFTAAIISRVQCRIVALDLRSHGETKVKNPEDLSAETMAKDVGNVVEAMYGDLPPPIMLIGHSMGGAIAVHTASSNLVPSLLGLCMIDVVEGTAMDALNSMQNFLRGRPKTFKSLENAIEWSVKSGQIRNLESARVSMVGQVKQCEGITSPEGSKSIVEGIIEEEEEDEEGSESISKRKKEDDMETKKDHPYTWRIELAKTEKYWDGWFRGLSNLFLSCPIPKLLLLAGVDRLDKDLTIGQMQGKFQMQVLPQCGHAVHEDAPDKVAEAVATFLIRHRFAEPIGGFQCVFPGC

Values without a mark were called inactive. Calls of active or inactive are those of the source.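 How the source made its calls: active means inhibition above the hit cutoff set in the earlier primary screen (cut at about 27% in these data); inactive means the rest.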

The inhibition is the change of the read-out against control, counted positive when it falls.

With `CCN(CC)S(=O)(=O)c1ccc(Cl)c(NC(=O)COC(=O)c2ccc(O)cc2)c1`, the inhibition is 24.9%.

As to `O=C(CNc1ccc2ccccc2c1)N/N=C/c1cc2ccccc2nc1Cl`, the inhibition is 22.6%. With `COc1ccccc1N1CCN(C(=O)C2CCN(S(=O)(=O)c3ccc(C)cc3)CC2)CC1` the figure was 15.3%. With `O=C(/C=C1\NC2(CCCC2)Cc2ccccc21)C(=O)N/N=C/c1ccc(O)c(O)c1` the figure was -18.9%. With `O=C(Nc1ccc([N+](=O)[O-])cc1)Nc1ccc2[nH]c(=O)[nH]c2c1` the figure was -15.6%; with `CCC1Sc2ccc(S(=O)(=O)CCC(=O)Nc3ccc(OC(F)(F)F)cc3)cc2NC1=O` (stereo not given), 17.3%; with `O=C(O)CSc1cc(NS(=O)(=O)c2ccc(Br)cc2)c2ccccc2c1O`, 3.78%. As to `O=C(COC(=O)c1ccccc1Br)Nc1cc(S(=O)(=O)N2CCOCC2)ccc1N1CCCC1`, the inhibition is 52.1% (active).

For `Cc1noc(C)c1CSc1nc2ccccc2nc1NS(=O)(=O)c1ccc(Cl)cc1`, the inhibition was 36% (active). With `CCC(C)Nc1nc(N)c([N+](=O)[O-])c(Nc2cc(OC)ccc2OC)n1` (stereo not given), the inhibition was 34.5% (active).

As to `N#Cc1c(N)nc2c3c(sc(=N)c2c1N)NC(=O)CC3c1ccccc1` (stereo not given), the inhibition was 29% (active). With `O=C(Nc1ccc(N2CCOCC2)cc1)Nc1ccc(Cl)c(Cl)c1`, the inhibition was 21.4%. The same measure for `C#CCN1c2ccccc2Sc2cccnc21`: 1.92%; for `Cc1noc(NS(=O)(=O)c2ccc(NC(=O)Nc3ccc(Cl)c(Cl)c3)cc2)c1C`: -8.57%; for `Cc1ccc(NC(=O)CS(=O)CC(=O)Nc2ccccc2-c2ccc(C)o2)cc1` (stereo not given): 2.84%.
